The source of these data is the supplement of paper PMC10933113.

In this test the test system is KeratinoSens (HaCaT ARE-luciferase) cells. The test is described as follows: Nrf2/ARE luciferase activation call in qHTS KeratinoSens assay (1 = active, 0 = inactive).
For `COc1ccc(CN(CCN(C)C)c2ccccn2)cc1.O=C(O)/C=C\C(=O)O`, the “Nrf2/ARE luciferase activation call” value was “not active ARE inducer (skin sensitizer alert) (inactive)”. With `CC[n+]1ccccc1.O=S(=O)([O-])C(F)(F)F` the entry was “not active ARE inducer (skin sensitizer alert) (inactive)”; with `CC1(C)S[C@@H]2[C@H](NC(=O)Cc3ccccc3)C(=O)N2[C@H]1C(=O)O.CC1(C)S[C@@H]2[C@H](NC(=O)Cc3ccccc3)C(=O)N2[C@H]1C(=O)O.c1ccc(CNCCNCc2ccccc2)cc1`, “not active ARE inducer (skin sensitizer alert) (inactive)”; with `CCN(CC)CCc1nc(-c2ccccc2)no1.O=C(O)CC(O)(CC(=O)O)C(=O)O`, “not active ARE inducer (skin sensitizer alert) (inactive)”. `Cc1ccc(S(=O)(=O)O)cc1.NC1CCN(c2nc3c(cc2F)c(=O)c(C(=O)O)cn3-c2ccc(F)cc2F)C1` (stereo not given): the “Nrf2/ARE luciferase activation call” value is “not active ARE inducer (skin sensitizer alert) (inactive)”.
